From PubChem BioAssay (NCATS)
Inconclusive results are not listed. Active and inactive are the calls of the source. Calls come from the whole dose curve; as a rule, active = well fitted inhibition curve with a large enough effect; inconclusive = small, poorly fitted or top-dose-only effect; inactive = flat fitted curve, though single readings scatter.

Tests used:
[1] = qHTS profiling for inhibitors of Plasmodium falciparum proliferation (AID 504749); note: nearly all actives have a fitted effect of over 60% in size;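 for activity, negative = inhibition: 0% = DMSO vehicle and full inhibition = artemisinin control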; details: P. falciparum in erythrocytes, SYBR Green DNA, 72 h
Summary of the method: (§1)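 Each compound contacts P. falciparum-infected red blood cells for 72 h at 37 C; lysis buffer (Tris, EDTA, saponin, Triton X, SYBR Green I) is added and fluorescence measured next morning; values normalized to controls.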

3D7 = experiment: as above; details: P. falciparum in erythrocytes, SYBR Green DNA, 72 h; series mostly up to 28.7 µM
Summary of the method: as §1

7G8 = experiment: as above; details: P. falciparum in erythrocytes, SYBR Green DNA, 72 h; series mostly up to 28.7 µM
Summary of the method: as §1

ATS189 = experiment: as above; details: P. falciparum in erythrocytes, SYBR Green DNA, 72 h; series mostly up to 28.7 µM
Summary of the method: as §1

C2A = experiment: as above; details: P. falciparum in erythrocytes, SYBR Green DNA, 72 h; series mostly up to 28.7 µM
Summary of the method: as §1

CP185 = experiment: as above; details: P. falciparum in erythrocytes, SYBR Green DNA, 72 h; series mostly up to 28.7 µM
Summary of the method: as §1

CP191 = experiment: as above; details: P. falciparum in erythrocytes, SYBR Green DNA, 72 h; series mostly up to 28.7 µM
Summary of the method: as §1

CP192 = experiment: as above; details: P. falciparum in erythrocytes, SYBR Green DNA, 72 h; series mostly up to 28.7 µM
Summary of the method: as §1

CP201 = experiment: as above; details: P. falciparum in erythrocytes, SYBR Green DNA, 72 h; series mostly up to 28.7 µM
Summary of the method: as §1

CP211 = experiment: as above; details: P. falciparum in erythrocytes, SYBR Green DNA, 72 h; series mostly up to 28.7 µM
Summary of the method: as §1

CP215 = experiment: as above; details: P. falciparum in erythrocytes, SYBR Green DNA, 72 h; series mostly up to 28.7 µM
Summary of the method: as §1

CP217 = experiment: as above; details: P. falciparum in erythrocytes, SYBR Green DNA, 72 h; series mostly up to 28.7 µM
Summary of the method: as §1

CP237 = experiment: as above; details: P. falciparum in erythrocytes, SYBR Green DNA, 72 h; series mostly up to 28.7 µM
Summary of the method: as §1

CP238 = experiment: as above; details: P. falciparum in erythrocytes, SYBR Green DNA, 72 h; series mostly up to 28.7 µM
Summary of the method: as §1

AA1029 = experiment: as above; details: P. falciparum in erythrocytes, SYBR Green DNA, 72 h; series mostly up to 28.7 µM
Summary of the method: as §1

AS120 = experiment: as above; details: P. falciparum in erythrocytes, SYBR Green DNA, 72 h; series mostly up to 28.7 µM
Summary of the method: as §1

ATS95 = experiment: as above; details: P. falciparum in erythrocytes, SYBR Green DNA, 72 h; series mostly up to 28.7 µM
Summary of the method: as §1

CP194 = experiment: as above; details: P. falciparum in erythrocytes, SYBR Green DNA, 72 h; series mostly up to 28.7 µM
Summary of the method: as §1

CP203 = experiment: as above; details: P. falciparum in erythrocytes, SYBR Green DNA, 72 h; series mostly up to 28.7 µM
Summary of the method: as §1

[2] = at 28.7 µM (top of the series), parasite line A
[3] = at 28.7 µM (top of the series), parasite line B
[4] = at 12.8 µM (top of the series), parasite line A
[5] = at 12.8 µM (top of the series), parasite line B
Potency is the fitted concentration of half-maximal effect.

NCc1ccccc1Sc1ccccc1CO
active: Potency (7G8) 11.2 µM | Potency (CP237) 8.91 µM
inactive: activity, negative = inhibition [1, 2] 10.7% | activity, negative = inhibition [1, 3] -5.68% | Potency (3D7) | Potency (ATS189) | Potency (C2A) | Potency (CP185) | Potency (CP191) | Potency (CP192) | Potency (CP201) | Potency (CP211) | Potency (CP215) | Potency (CP217) | Potency (CP238)

CCCCCCCCCCCCCCCCO
inactive: activity, negative = inhibition [1, 2] 1.6% | activity, negative = inhibition [1, 3] 8.58% | Potency (3D7) | Potency (7G8) | Potency (AA1029) | Potency (AS120) | Potency (ATS95) | Potency (C2A) | Potency (CP185) | Potency (CP191) | Potency (CP192) | Potency (CP194) | Potency (CP201) | Potency (CP203) | Potency (CP211) | Potency (CP215) | Potency (CP217) | Potency (CP237) | Potency (CP238)

CC(C)NCC(O)c1ccc2ccccc2c1 (centres undefined)
active: Potency ([1]; parasite line A) 11.2 µM | Potency ([1]; parasite line B) 4.47 µM | Potency (3D7) 11.2 µM | Potency (7G8) 1.41 µM | Potency (AA1029) 5.01 µM | Potency (AS120) 7.94 µM | Potency (ATS189) 8.91 µM | Potency (ATS95) 8.91 µM | Potency (CP185) 8.91 µM | Potency (CP191) 11.2 µM | Potency (CP194) 10.7 µM | Potency (CP203) 12 µM | Potency (CP215) 10.7 µM | Potency (CP217) 8.91 µM | Potency (CP237) 4.47 µM | Potency (CP238) 10 µM
inactive: Potency (CP201)

Nc1ccc(S(=O)(=O)Nc2cnc3ccccc3n2)cc1
inactive: activity, negative = inhibition [1, 2] -3.4% | activity, negative = inhibition [1, 3] -11.6% | Potency (3D7) | Potency (7G8) | Potency (AA1029) | Potency (AS120) | Potency (ATS189) | Potency (ATS95) | Potency (C2A) | Potency (CP185) | Potency (CP191) | Potency (CP192) | Potency (CP194) | Potency (CP201) | Potency (CP203) | Potency (CP211) | Potency (CP217) | Potency (CP237) | Potency (CP238)

CN(Cc1ccc(C(C)(C)C)cc1)Cc1cccc2ccccc12
active: Potency (7G8) 11.2 µM
inactive: activity, negative = inhibition [1, 2] -10% | activity, negative = inhibition [1, 3] -26.9% | Potency (3D7) | Potency (AA1029) | Potency (AS120) | Potency (ATS189) | Potency (C2A) | Potency (CP185) | Potency (CP192) | Potency (CP194) | Potency (CP201) | Potency (CP203) | Potency (CP211) | Potency (CP215) | Potency (CP217) | Potency (CP237) | Potency (CP238)

Cc1cc(NS(=O)(=O)c2ccc(N)cc2)nc(C)n1
inactive: activity, negative = inhibition [1, 2] 9.36% | activity, negative = inhibition [1, 3] 5.66% | Potency (3D7) | Potency (7G8) | Potency (AA1029) | Potency (AS120) | Potency (ATS189) | Potency (ATS95) | Potency (C2A) | Potency (CP185) | Potency (CP191) | Potency (CP192) | Potency (CP194) | Potency (CP201) | Potency (CP203) | Potency (CP215) | Potency (CP217) | Potency (CP237) | Potency (CP238)

O=C1C(CCS(=O)c2ccccc2)C(=O)N(c2ccccc2)N1c1ccccc1 (centres undefined)
inactive: activity, negative = inhibition [1, 4] -4.48% | activity, negative = inhibition [1, 5] 5.16% | Potency (3D7) | Potency (7G8) | Potency (AA1029) | Potency (AS120) | Potency (ATS189) | Potency (ATS95) | Potency (C2A) | Potency (CP185) | Potency (CP191) | Potency (CP192) | Potency (CP194) | Potency (CP201) | Potency (CP203) | Potency (CP211) | Potency (CP217) | Potency (CP237) | Potency (CP238)

CC(=O)NCCCCCC(=O)O
inactive: activity, negative = inhibition [1, 2] 7.94% | activity, negative = inhibition [1, 3] 13.3% | Potency (3D7) | Potency (7G8) | Potency (AA1029) | Potency (AS120) | Potency (ATS189) | Potency (ATS95) | Potency (C2A) | Potency (CP185) | Potency (CP191) | Potency (CP192) | Potency (CP194) | Potency (CP201) | Potency (CP203) | Potency (CP215) | Potency (CP217) | Potency (CP237) | Potency (CP238)

NS(=O)(=O)c1cc(C(=O)O)cc(N2CCCC2)c1Oc1ccccc1
inactive: activity, negative = inhibition [1, 4] 5.58% | activity, negative = inhibition [1, 5] 15.6% | Potency (3D7) | Potency (7G8) | Potency (AA1029) | Potency (AS120) | Potency (ATS189) | Potency (ATS95) | Potency (C2A) | Potency (CP185) | Potency (CP191) | Potency (CP192) | Potency (CP194) | Potency (CP201) | Potency (CP211) | Potency (CP215) | Potency (CP217) | Potency (CP237) | Potency (CP238)
